Measurements reported in PubChem BioAssay AID493191 (Broad Institute, 2011).
Among all 1,300 compounds or so, about 330 (25%) were called active. How the calls were made is not given here. The list is a sample of the results. A call without a number means that no potency is given here. Potency and affinity values are given separately.

test: growth inhibition of MALME3 cells – cell-based, CellTiter-Glo, cherry-picked, orthogonal assay for MITF inhibitor project, dose response (AID 493191); conditions: MALME3 melanoma viability, CellTiter-Glo luminescence, 24 h; series mostly up to 35 µM

SMILES | outcome
Cc1cc(C(=O)O/N=C(\N)c2ccncc2)ccc1[N+](=O)[O-] | inactive
Cc1c(NC(=O)C(C)OC(=O)c2ccc([N+](=O)[O-])s2)c(=O)n(-c2ccccc2)n1C (configuration not stated) | inactive
CCCCOc1ccc(-c2ncc([N+](=O)[O-])cn2)cc1 | inactive
CC(C)(C)N=Cc1cc(-c2ccccc2)sc1O | inactive
O=C(N/N=C/c1ccc([N+](=O)[O-])o1)c1sc2ccccc2c1Cl | inactive
C(#Cc1ccccc1)C[N+]1(CC#Cc2cccc3ccccc23)CCCC1 | inactive
CSCCNC(=O)c1ccc2nc(Cc3ccccc3F)oc2c1 | inactive
O=C(CSC(=S)N1CCCCC1)c1c(F)cccc1F | inactive
CN(Cc1ccccc1)C1=CC(=[N+]2CCCCC2)CC(C)(C)C1 | inactive
CCOc1cccc(C(=O)NC2=NCCS2)c1 | inactive
CCOC(=O)N1CCC(NC(=O)C2CCCN(Cc3nc(-c4cccc(C)c4)oc3C)C2)CC1 (configuration not stated) | inactive
[2H]C(CCOS(N)(=O)=O)c1ccc(C(C)(C)C)cc1 (configuration not stated) | inactive
N/C(=N\OC(=O)c1ccc([N+](=O)[O-])cc1)c1ccc(Br)cc1 | inactive
COc1cc(/C=C/C(=O)N2CCC=CC2=O)cc(OC)c1OC | inactive
c1ccc(C[n+]2cccc3c4ccccc4ccc32)cc1 | inactive
CCCCN(CC)CCCNC(=O)c1cc2c(=O)n(CC)c3ccccc3c2s1 | inactive
CC1(C)CC(=O)C=C(NC2=CC3OC(c4ccccc4)OCC3OC2=O)C1 (configuration not stated) | inactive
C(=N\Nc1cc(N2CCCCC2)ncn1)/c1ccco1 | inactive
Clc1ccc(-c2nc(-c3ccncc3)no2)c(Cl)c1 | inactive
O=C(Cc1cccs1)NCc1ccc(Cl)cc1Cl | inactive
CC(C)n1cc(/C=C/c2cc[n+](C)cc2)c2ccccc21 | inactive
O=C(Nc1nc(-c2ccccn2)cs1)c1ccc(F)c(S(=O)(=O)N2CCOCC2)c1 | inactive
Cc1ccc(-c2cn3cc(C)ccc3n2)cc1 | inactive
O=C(CSc1ccccn1)c1ccc2c(c1)OCO2 | inactive

SMILES | outcome
COc1cccc(NC(=O)c2cc3c(=O)n4ccccc4nc3n(CC(C)C)c2=N)c1 | inactive
CCOC(=O)N1C(=O)[C@](CC)(c2ccccc2)N1C(=O)OCC | inactive
CCOC(=O)c1cn2nc(Oc3ccccc3)ccc2n1 | inactive
C/C(=N\Nc1cc(N2CCOCC2)ncn1)c1ccccc1 | inactive
CC1(C)Cc2c(sc(NC(=O)Nc3ccccc3)c2C(N)=O)CO1 | inactive
O=S(=O)(c1ccc(Cl)cc1)N1CCN(Cc2ccc(O)c3ncccc23)CC1 | inactive
Cc1ccc(C)c(S(=O)(=O)N2CCN(Cc3ccc(O)c4ncccc34)CC2)c1 | inactive
CN(C)CCNC(=O)COc1ccc(C23CC4CC(CC(C4)C2)C3)cc1 | inactive
CN(C)c1ccc(/C=C2\SC(=O)N(CCc3nnc(N)s3)C2=O)cc1 | inactive
Cc1[nH]n(-c2ccccc2)c(=O)c1N=Nc1cccc(C(=O)O)c1 | inactive
C/C(=C\c1ccccc1)C(=O)Nc1ccc(Cl)cn1 | inactive
O=[N+]([O-])c1cc(CN2CCN(c3ccccc3)CC2)c(O)c2ncccc12 | inactive
O=[N+]([O-])c1ccccc1OCCCOc1cccc2cccnc12 | inactive
Cc1ccc(-c2cn(-c3ccc(SC(F)F)cc3)c3[n+]2CCC3)cc1 | inactive
C#CC(=O)N(c1ccc(OC)c(OC)c1)C(C(=O)NC1CCCC1)c1cccs1 (configuration not stated) | inactive
Cc1ccc(NC(=O)c2ccc(OCC3CCCO3)cc2)c(C)c1 (configuration not stated) | inactive
C#CC(=O)N(c1ccc(OC)cc1OC)C(C(=O)NC1CCCC1)c1cccs1 (configuration not stated) | inactive
COc1ccc(N(CC(=O)NCC2CCCO2)S(=O)(=O)c2ccccc2)cc1OC (configuration not stated) | inactive
CN(C)/C=N/c1ncc(C(=O)c2ccccc2)s1 | inactive
Cc1ccc2nc(Cc3ccc(N)cc3)oc2c1 | inactive
CCc1nc2oc3ccccc3c(=O)c2cc1C(=O)OC | inactive
COc1ccc(N(C(=O)CCl)C(C(=O)NC2CCCCC2)c2cccnc2)cc1 (configuration not stated) | inactive
COCCN(C(=O)CCl)C(C(=O)NC1CCCCC1)c1ccccc1C (configuration not stated) | inactive
COc1ccc(C(C(=O)NC2CCCCC2)N(C(=O)CCl)c2ccc(OC)cc2)cc1 (configuration not stated) | inactive

SMILES | outcome
Cc1cc(NC(=O)c2ccc(Cl)cc2Cl)no1 | inactive
COCn1c(COc2ccccc2)nc2ccccc21 | inactive
COc1ccc(Br)cc1/C=C/C(=O)c1ccc(NC(C)=O)cc1 | inactive
O=C(N/N=C/c1ccccc1Cl)c1n[nH]c2c1CCCC2 | inactive
Nc1c(N(CCC2=CCCCC2)C(=O)COc2ccc([N+](=O)[O-])cc2)c(=O)[nH]c(=O)n1Cc1ccccc1 | inactive
Nc1ccc(Oc2cccc(Oc3ccc(N)cc3)c2)cc1 | inactive
O=[N+]([O-])c1ccc(Sc2cc[n+]([O-])c3ccccc23)c([N+](=O)[O-])c1 | inactive
Cc1ccc(O)c(NC(=O)c2ccc3c(c2)C(=O)N(CC(C)C)C3=O)c1 | inactive
O=C(Nc1ccc2c(c1)OCCO2)c1cccc(Cl)c1Cl | inactive
O=C(Nc1ccc2nc3n(c(=O)c2c1)CCCC3)c1cc([N+](=O)[O-])ccc1F | inactive
CC(C)CN=C(NS(=O)(=O)c1ccccc1)C(Cl)(Cl)Cl | inactive
CC(=O)c1c(C)[nH]c(C(=O)Nc2ccc(C)c(C)c2)c1C | inactive
Cc1ccc(C(=O)Nc2nc3ccc(Cl)cc3s2)o1 | inactive
Cc1cc(C(F)(F)F)c2c(N)c(C(=O)Nc3cc(C)on3)sc2n1 | inactive
O=C(Nc1nc2ccccc2s1)c1ccccc1[N+](=O)[O-] | inactive
CN(c1ccc2nc3ccccc3c(=O)n2n1)C1CCCCC1 | inactive
CCOc1ccccc1-c1nc(-c2ccc(C)nc2OC)no1 | inactive
CC(=O)Nc1nc(C)c(-c2csc(Nc3cccc(C(C)=O)c3)n2)s1 | inactive
COc1ccccc1-c1nc(-c2ccc(C)nc2OC)no1 | inactive
CS(=O)(=O)c1nc(-c2ccc(F)cc2)cc(C(F)(F)F)n1 | inactive
CCOC(=O)c1cnc2c(ccc3ccccc32)c1N | inactive
O=C(Nc1cccc(Cl)c1)Nc1cc(S(=O)(=O)N2CCCCC2)ccc1Cl | inactive
O=C(Nc1ccc(S(=O)(=O)N2CCCCCC2)cc1)c1[nH]ncc1[N+](=O)[O-] | inactive
O=C(N/N=C\c1cc(Br)ccc1O)c1ccc(S(=O)(=O)N2CCCCC2)cc1 | inactive

SMILES | outcome
Cc1ccc(NC(=O)c2ccc([N+](=O)[O-])s2)cc1S(=O)(=O)N1CCOCC1 | inactive
O=C(Nc1ccc(Cl)c(S(=O)(=O)N2CCOCC2)c1)c1ccc(OCC2CCCO2)cc1 (configuration not stated) | inactive
O=C1CN(c2ccccc2)C(=S)N1C(=O)c1ccc(Br)cc1 | inactive
COc1ccc(NC(=O)c2cc(F)cc(F)c2)cc1Cl | inactive
CN(C)c1ccc(NC(=O)Nc2ccc3c(c2)nnn3C)cc1 | inactive
O=[N+]([O-])/C=C\c1ccc(N2CCOCC2)cc1 | inactive
COc1ccc(C(NC(C)=O)c2ccc3cccnc3c2O)c(OC)c1 (configuration not stated) | inactive
CCOC(=O)c1ccc2nc(C)c(CCC(C)=O)c(Cl)c2c1 | inactive
COc1ccc(C(=O)Nc2ccc(C)cn2)c(OC)c1 | inactive
CC(C)N1C(=O)S/C(=C\c2ccc(-c3ccc(Cl)c(C(=O)O)c3)o2)C1=O | inactive
COC(=O)c1ccc(COc2ccc3c(c2)CCC3)o1 | inactive
CN=c1scc(-c2ccccc2F)n1/N=C/c1ccc[nH]1 | inactive
O=C(/C=C/c1ccc2c(c1)OCO2)N1CCCCC1 | inactive
CCC(=O)NC(c1ccccc1OC)c1ccc2cccnc2c1O (configuration not stated) | inactive
CCCC(=O)NC(c1ccc(OC)c(OC)c1)c1cc(Cl)c2cccnc2c1O (configuration not stated) | inactive
COc1cnc(-c2ccccn2)nc1NC(C)C | inactive
COc1ccc(C(=O)CCNc2ccc(F)cc2)cc1 | inactive
COc1ccc(C(=O)C(CN2CCCC2)c2ccccc2)cc1 (configuration not stated) | inactive
CCNC(=O)CC1C(=O)N(c2ccc(F)cc2)C(=O)N1CCc1ccc(OC)cc1 (configuration not stated) | inactive
COc1ccc(C(=O)C(CN2CCOCC2)c2ccccc2)cc1 (configuration not stated) | inactive
c1ccc(-n2ncc3c(NCc4cccs4)ncnc32)cc1 | inactive
CC(C)(C)c1ccc(C(=O)Nc2sc3c(c2C(=O)O)CCC3)cc1 | inactive
Cc1cc(C)c2c(N)c(C(=O)Nc3ncc(C)s3)sc2n1 | inactive
O=C(CC(=O)c1ccccc1)Nc1ccccc1 | inactive

SMILES | outcome
O=C(CNC(=O)c1ccc(Br)cc1)c1ccccc1 | inactive
C/C(=N/N=C(/C)c1cccs1)c1cccs1 | inactive
CCC[n+]1c(C)sc2c3c(ccc21)CCCC3 | inactive
Cn1cc([N+](=O)[O-])c(C(=O)Nc2cc(Oc3ccccc3)cc([N+](=O)[O-])c2)n1 | inactive
Cc1nc2cc(NC(=O)Nc3cccc([N+](=O)[O-])c3)ccc2n1C | inactive
Cc1cc(C)c2c(N)c(C(=O)N/N=C/c3cccnc3)sc2n1 | inactive
O=C(O)C1CCN(C(=O)OCc2ccccc2)CC1 | inactive
Cc1ccc(NC(=O)/C=C/c2ccc([N+](=O)[O-])s2)c(C)c1 | inactive
CC1CC(C)CN(C(=O)/C=C/c2ccc([N+](=O)[O-])s2)C1 (configuration not stated) | inactive
O=C(/C=C/c1ccc([N+](=O)[O-])s1)N1CCCC1 | inactive
O=C(/C=C/c1ccccc1)Nc1cccc(C(=O)O)c1 | inactive
CC(C)N=c1c([N+](=O)[O-])nn(C)n1O | inactive
OCC1OC(n2cnc3c(NCc4ccco4)ncnc32)C(O)C1O (configuration not stated) | inactive
CC(Oc1ccc(F)cc1)C(=O)Nc1nc(-c2ccccn2)cs1 (configuration not stated) | inactive
CCC(=O)NCCc1nc2cc(NC(=O)c3cccc([N+](=O)[O-])c3)ccc2n1C | inactive
O=C(N/N=C\c1cc(Cl)ccc1O)c1ccc(S(=O)(=O)N2CCCCC2)cc1 | inactive
COc1ccc(NS(=O)(=O)c2cc(NC(=O)CNC(=O)c3cccc(OC)c3)ccc2C)cc1 | inactive
CCN1CCc2c(sc(NC(=O)c3ccc(S(=O)(=O)N4CCCCCC4)cc3)c2C(=O)NC)C1 | inactive
O=C(Cn1cnc2ccccc2c1=O)Nc1ccc2c(c1)OCCO2 | inactive
Cc1cc(C)n(-c2ccc(C(=O)Nc3ccc(C)c(S(=O)(=O)N4CCOCC4)c3)cc2)n1 | inactive
O=C(Nc1ccc(F)c(Cl)c1)c1ccc2c(c1)OCO2 | inactive
